“And” between values parts separate entries of the source, which are not always exact repeats. Identical values can stand only once. Results filed as inconclusive are left out. Some structures have more than one record in an assay (separate samples or runs), and their calls can disagree. The source made the active and inactive calls. How the source made its calls: active means hit-call score of the fitted dose curve at least 0.9, where 1 is the maximum; inconclusive means response in the unintended direction; inactive means score below 0.9.
Read-out: Cytochrome P450 2B6 (Homo sapiens) (UniProt P20813)
Assay: CLD_CYP2B6_6hr: CellzDirect (CLD) Gene Expression Assay for xenobiotic metabolism (CYP2B6) at 6 hours (AID 2283677);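 further: actives raise CYP2B6 transcript above DMSO baseline so AC50 marks an inducer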
Description: CLD_6hr is a cell-based, multiplexed-readout assay that uses hepatocyte, a human liver primary cell, with measurements taken at 6 hours after chemical dosing in a 96-well plate.CLD_CYP2B6_6hr is one of 16 assay component(s) measured or calculated from the CLD_6hr assay. It is designed to make measurements of mRNA induction, a form of inducible reporter, as detected with chemiluminescence signals by Quantitative Nuclease Protection Assay (qNPA) technology.Data from the assay component CLD_CYP2B6_6hr was analyzed at the endpoint, CLD_CYP2B6_6hr, in the positive analysis fitting direction relative to DMSO as the negative control and baseline of activity. Using a type of inducible reporter, gain-of-signal activity can be used to understand changes in the reporter gene as they relate to the gene CYP2B6. Furthermore, this assay endpoint can be referred to as a primary readout. To generalize the intended target to other relatable targets, this assay endpoint is annotated to the cyp intended target family, where subfamily is xenobiotic metabolism.
Human hepatocyte cultures were treated daily for two consecutive days with fresh dosing solutions containing appropriate concentrations of the 320 ToxCast chemicals (chemical identities were blinded to CellzDirect and other ToxCast collaborators), vehicle control (0.2% DMSO), and positive control inducers as summarized in Table 1. Due to the large number of treatment groups and chemicals examined, the ToxCast chemicals were divided into two groups (spanning two independent cultures of hepatocytes from separate donor preparations (Hu778: ToxCast plates 1 and 2; Hu776: ToxCast plates 3 and 4). Each preparation of human hepatocyte cultures was treated with respective vehicle control, medium only control, set of six positive controls/reference chemicals for the five hepatic receptor pathways, and a subset of eight of the ToxCast chemicals (indoxacarb, pyrithiobac-sodium, norflurazon, cyhalofop-butyl, methomyl, thiram, acetochlor, and propiconazole). These replicate data, coupled with internal replicates designed within the blinded ToxCast chemical library, provided additional data to evaluate interindividual differences between hepatocyte preparations and their potential impact on chemical profiles.Cell morphology and integrity were evaluated using phase-contrast microscopy as an indicator of hepatocyte cell health (Tyson & Green, 1987). Cultures for each treatment group (i.e., media, vehicle [0.2% DMSO], positive control inducers [multiple concentrations], and the ToxCast chemicals [multiple concentrations]) were observed and cell morphology was assessed relative to vehicle control cultures at each harvest time point (0, 6, 24, or 48 h). […] Images were evaluated at the conclusion of the study to assess changes in cell integrity and account for the effects of chemical exposure on uncharacteristic changes in concentration-dependent gene expression profiles. The results from these determinations of apparent cytotoxicity were annotated (yes/no) alongside the corresponding qNPA data for reference.At the conclusion of each treatment period, hepatocyte cultures (96-well) were washed with 1 volume of HBSS, lysed by addition of 25 ul ArrayPlate lysis buffer (HTG, Tucson, AZ), and 70 ul/well of Denaturation Oil, denatured by incubation at 95C for 10 min, and frozen at approximately -70C until analysis by nuclease protection assay (qNPA) (Roberts et al., 2007). For qNPA analysis, cell lysates were thawed at 50C for approximately 30 min, qNPA probes were added, and samples were incubated at 95C for 10 min to begin the detection process by denaturing the target RNA, dissociating the duplexes and secondary structure hybridization. At the conclusion of the hybridization period, S1 nuclease reagent was added to each sample to digest all nonprotected nucleotides at 50C for 60-90 min. […]

**Q.** For `O=C(O)COc1nc(Cl)c(Cl)cc1Cl`, which outcome is on record?
**A.** The outcome was “inactive”.

**Q.** `COC(=O)C(C)Oc1ccc(Oc2ccc(Cl)cc2Cl)cc1` (stereo not given) was tested. Which AC50 did it give?
**A.** Its AC50 is 3.09 µM (active) and 7.54 µM (active).

**Q.** What about the outcome of the same compound?
**A.** The outcome was “inactive”.

**Q.** How did the outcome turn out when `COC(=O)C=C(C)OP(=O)(OC)OC` was run?
**A.** The outcome was “inactive”.

**Q.** How did the outcome turn out when `CCCCOC(=O)c1ccccc1C(=O)OCCCC` was run?
**A.** Its outcome is “inactive”.

**Q.** With `CCCC1COC(Cn2cncn2)(c2ccc(Cl)cc2Cl)O1` (stereo not given) as the compound, how does the AC50 read?
**A.** The AC50 was 0.759 µM (active).

**Q.** Which outcome does the source give for `COc1cnc(OC)n2nc(NS(=O)(=O)c3c(OCC(F)F)cccc3C(F)(F)F)nc12` here?
**A.** Its outcome is “inactive”.

**Q.** How did the AC50 turn out when `CCOC(=O)C(Cl)Cc1cc(-n2nc(C)n(C(F)F)c2=O)c(F)cc1Cl` (stereo not given) was run?
**A.** Its AC50 is 3.01 µM (active).

**Q.** With `CCNc1nc(Cl)nc(NCC)n1` as the compound, how does the AC50 read?
**A.** The AC50 was 7.74 µM (active).

**Q.** Which outcome does the source give for `O=C(O)c1nc(Cl)ccc1Cl` here?
**A.** Its outcome is “inactive”.

**Q.** `CCOc1cc(Oc2ccc(C(F)(F)F)cc2Cl)ccc1[N+](=O)[O-]` was tested. Which AC50 did it give?
**A.** Its AC50 is 2.75 µM (active).

**Q.** `COc1nc(NC(C)C)nc(NC(C)C)n1` was tested. Which AC50 did it give?
**A.** Its AC50 is 4.18 µM (active).

**Q.** For `CC(C)C1(C)N=C(c2nc3ccccc3cc2C(=O)O)NC1=O` (stereo not given), which outcome is on record?
**A.** The outcome was “inactive”.

**Q.** With `COc1nc(C)nc(NC(=O)NS(=O)(=O)c2ccccc2CCC(F)(F)F)n1` as the compound, how does the AC50 read?
**A.** Its AC50 is 3.21 µM (active) and 1.89 µM (active).

**Q.** For `CCNc1nc(Cl)nc(NC(C)C)n1`, which AC50 is on record?
**A.** The AC50 was 2.99 µM (active).

**Q.** `COc1nc(C)nc(NC(=O)NS(=O)(=O)c2ccccc2Cl)n1` was tested. Which outcome did it give?
**A.** Its outcome is “inactive”.

**Q.** `O=C(Nc1ccccc1)Nc1ccnc(Cl)c1` was tested. Which AC50 did it give?
**A.** The AC50 was 20 µM (active).

**Q.** How did the AC50 turn out when `CCCCC(CC)COC(=O)c1ccccc1C(=O)OCC(CC)CCCC` (stereo not given) was run?
**A.** Its AC50 is 4.09 µM (active).

**Q.** With `CCOP(=S)(OCC)SCn1c(=O)oc2cc(Cl)ccc21` as the compound, how does the AC50 read?
**A.** The AC50 was 1.61 µM (active).

**Q.** How did the outcome turn out when `CC(Oc1ccc(Cl)cc1Cl)C(=O)O` (stereo not given) was run?
**A.** Its outcome is “inactive”.

**Q.** With `Oc1ccccc1-c1ccccc1` as the compound, how does the outcome read?
**A.** The outcome was “inactive”.

**Q.** `N#CC(CCc1ccc(Cl)cc1)(Cn1cncn1)c1ccccc1` (stereo not given) was tested. Which AC50 did it give?
**A.** The AC50 was 0.446 µM (active).

**Q.** How did the AC50 turn out when `Cc1ccc(-c2c(Cl)nc(C#N)n2S(=O)(=O)N(C)C)cc1` was run?
**A.** Its AC50 is 1.88 µM (active).

**Q.** With `CCCCNC(=O)OCC#CI` as the compound, how does the outcome read?
**A.** Its outcome is “inactive”.

**Q.** What about the AC50 of the same compound?
**A.** The AC50 was 0.838 µM (active).

**Q.** For `C=CCC1=C(C)C(OC(=O)C2C(C=C(C)C)C2(C)C)CC1=O` (stereo not given), which AC50 is on record?
**A.** Its AC50 is 2.82 µM (active).

**Q.** For `CC1COC(Cn2cncn2)(c2ccc(Oc3ccc(Cl)cc3)cc2Cl)O1` (stereo not given), which outcome is on record?
**A.** Its outcome is “inactive”.

**Q.** With `C=CCC1=C(C)[C@@H](OC(=O)[C@@H]2[C@@H](C=C(C)C)C2(C)C)CC1=O` as the compound, how does the AC50 read?
**A.** Its AC50 is 5.86 µM (active).

**Q.** With `COP(=S)(OC)Oc1nc(Cl)c(Cl)cc1Cl` as the compound, how does the AC50 read?
**A.** Its AC50 is 6.24 µM (active).

**Q.** How did the AC50 turn out when `OC(c1ccc(Cl)cc1)(c1cncnc1)c1ccccc1Cl` (stereo not given) was run?
**A.** Its AC50 is 0.442 µM (active).

**Q.** With `C=CC1(C)OC(=O)N(c2cc(Cl)cc(Cl)c2)C1=O` (stereo not given) as the compound, how does the AC50 read?
**A.** The AC50 was 8.32 µM (active).

**Q.** `Fc1ccc(Oc2ccnc3cc(Cl)cc(Cl)c23)cc1` was tested. Which AC50 did it give?
**A.** The AC50 was 20 µM (active).

**Q.** How did the outcome turn out when `CNC(=O)ON=CC(C)(C)SC` was run?
**A.** Its outcome is “inactive”.

**Q.** Which AC50 does the source give for `C#CCOS(=O)OC1CCCCC1Oc1ccc(C(C)(C)C)cc1` (stereo not given) here?
**A.** The AC50 was 1.9 µM (active).

**Q.** `CCc1nn(C)c(C(=O)NCc2ccc(C(C)(C)C)cc2)c1Cl` was tested. Which outcome did it give?
**A.** Its outcome is “inactive”.

**Q.** With `CNC(=S)S` as the compound, how does the outcome read?
**A.** Its outcome is “inactive”.

**Q.** For `CCOC(=O)CC(SP(=S)(OC)OC)C(=O)OCC` (stereo not given), which outcome is on record?
**A.** The outcome was “inactive”.

**Q.** With `CC1=C(C(=O)Nc2ccccc2)SCCO1` as the compound, how does the AC50 read?
**A.** The AC50 was 15.2 µM (active).

**Q.** Which outcome does the source give for `N#Cc1cc(Br)c(O)c(Br)c1` here?
**A.** The outcome was “inactive”.

**Q.** `CON(C)C(=O)Nc1ccc(Cl)c(Cl)c1` was tested. Which AC50 did it give?
**A.** The AC50 was 1.83 µM (active).
